# Values joined by “and” are separate entries in the source; they are usually repeats but may differ in a detail not shown here. Identical values can stand only once. Hit rate of the full screen: of about 320,000 compounds, about 2,100 (0.66%) were called active. About 53% were inconclusive and are not listed. Calls come from the whole dose curve; as a rule, active = well fitted inhibition curve with a large enough effect in the signal ratio, with a control signal flat (not every such curve was filed as active); inconclusive = small, poorly fitted or top-dose-only effect, or effect the other way, or a change in a side signal; inactive = flat fitted curve, though single readings scatter; the % refers to the signal ratio. The list comes from a sample in which actives are over-represented; it also holds similar structures and randomly drawn compounds.
# Test: qHTS Assay for Lipid Storage Modulators in Drosophila S3 Cells;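 for cell number change: cells counted by Cell Tracker Red CMTPX staining in the red channel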; for lipid storage change, negative = inhibition: % is set by controls: 0 for no effect and ±100 for the full control effect
# Conditions: BODIPY lipid droplet fluorescence, 18-24 h, cells fed with added oleic acid; cell number change: measured here: cell count max response; series mostly up to 46.1 µM; lipid storage change, negative = inhibition: at the top concentration
# How it was run: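 Drosophila S3 cells loaded with oleic acid (400 uM, as added) and compounds at several concentrations; lipid droplets imaged by 488-nm laser-scanning cytometry, 500–530 nm intensity and object ratio to cell channel. Percent activity normalized to 20 uM Triacsin C.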
# Potency is the fitted concentration of half-maximal effect.
SMILES,"lipid storage change, negative = inhibition",cell number change,Potency,outcome
CC(NC(=O)C12CC3CC(CC(C3)C1)C2)C(=O)N/N=C/C1=C(N2CCOCC2)C(=C\c2cccc([N+](=O)[O-])c2)/CC1 (stereo not drawn),,4.98%,13 µM (active),
Fc1ccccc1OCCCCN1CCCCC1,-16.9% (inactive),6.04%,,
CN(C)S(=O)(=O)c1cccc(COC(=O)CCNC(=O)c2ccc([N+](=O)[O-])cc2)c1,,9.78%,2.31 µM (active),
CC(C)N(C(=O)c1ccc2nc(-c3ccccc3)c(-c3ccccc3)nc2c1)C(C)C,,-9.21%,1.64 µM (active),
COc1ccc(C(=O)NNC(=O)c2cc3cc(OC)ccc3oc2=O)cc1,0.203% (inactive),12.8%,,
CCCCCCCCCCCCOC(=O)C[N+](C)(C)C,-4.89% (inactive),-12.3%,,
CCCN1CCN(C(=O)c2noc3c2COc2ccc(C)cc2-3)CC1,-30.8% (inactive),-19.6%,,
CN(C)C(=O)N1CCCC(C(=O)NCc2ccccc2)C1 (stereo not drawn),-5.36% (inactive),-23.4%,,
CC(C)n1c(N)c(C#N)c2ccc([N+](=O)[O-])cc2c1=O,-3.14% (inactive),17.3%,,
O=C(OCC(=O)N1CCCC1)c1cc(Cl)ccc1Cl,5.2% (inactive),4.05%,,
COc1ccc(C(=O)c2sc(Nc3ccccc3)c(C(=O)Nc3ccc(OC)c(OC)c3)c2N)cc1,9.9% (inactive),-20%,,
COc1ccc(C(=O)Nc2nnc(SCC(=O)NCc3ccco3)s2)cc1OC,-13.8% (inactive),,,
CCCc1ccc2oc(C(=O)N3CCC(O)CC3)c(C)c2c1,-13.7% (inactive),4.78%,,
CC1CN(C(=O)COC(=O)c2cc(Cl)ccc2Cl)CC(C)O1 (stereo not drawn),-9.51% (inactive),-5.44%,,
Cc1cc2nc(NC3=NCN(CCN4CCOCC4)CN3)nc(C)c2cc1C,9.9% (inactive),-6.7%,,
COc1ccc(NC2CCCN(C(=O)COc3ccc(C)cc3)C2)cc1 (stereo not drawn),,-19.8%,2.06 µM (active),
Cc1ccc(C2=NCCn3c2c2ccc([N+](=O)[O-])cc2[n+]3[O-])cc1,,-25.9%,0.58 µM (active),
Cc1ccccc1C1C(=O)c2ccccc2C1=O,,14.4%,20.6 µM (active),
CCCC[C@@H]1CNC(=O)C(=O)N1CCc1cc(C(F)(F)F)cc(C(F)(F)F)c1,0.436% (inactive),3.93%,,
O=C(Nc1sc2c(c1C(=O)O)CCCCC2)c1ccccc1F,-22.6% (inactive),-1.56%,,

SMILES,"lipid storage change, negative = inhibition",cell number change,Potency,outcome
O=[N+]([O-])/C=C/c1cn(Cc2ccccc2)c2ccccc12,,,10.3 µM (active),
CCO[C@H]1OC(C(=O)NCc2nc3ccccc3[nH]2)=C[C@@H](C2CCCCC2)[C@@H]1CCCO,,-1.73%,,inactive
Cc1cccc(NC(=O)c2ccc([N+](=O)[O-])o2)c1C,-1.69% (inactive),8.85%,,
COc1ccc(-n2c(O)c(/C=N/NS(=O)(=O)c3cccc([N+](=O)[O-])c3)c3ccccc3c2=O)cc1OC,,-20.8%,16.4 µM (active),
COc1ccc(OC)c(NC(=O)COC(=O)CN(C)S(=O)(=O)c2ccc(C)cc2)c1,23.2% (inactive),1.08%,,
COc1ccc(CCNC(=O)Cn2cccc2C(=O)c2ccccc2)c(OC)c1,2.64% (inactive),6.75%,,
COc1ccc(/C=N/Nc2nc(-c3cccnc3)nc3ccccc23)cc1OC,-5.18% (inactive),-0.944%,,
CC1CN(C(=O)c2cccc(S(=O)(=O)N3CCN(c4ccccc4)CC3)c2)CC(C)O1 (stereo not drawn),13.5% (inactive),2.24%,,
CCC(C(=O)NC1CCCCC1)n1c(SCc2cccc(C)c2)nc2ccncc21 (stereo not drawn),19.5% (inactive),-1.51%,,
COC(=O)[C@@H](NC(=O)Nc1cccc(OC)c1)C(C)C,-16.2% (inactive),-18%,,
O=C(C1=C(O)C(=O)N(CCc2ccccc2)C1c1cccs1)c1ccco1 (stereo not drawn),,,,inactive
Cc1ccc(S(=O)(=O)Nc2cccc(-c3ccc4nnc(C)n4n3)c2)s1,-1.01% (inactive),7.02%,,
Fc1ccc(-c2csc(-c3ccncc3)n2)cc1,4.09% (inactive),8.89%,,
COc1cccc(NC(=O)C(=O)NCCC2CCCCN2S(=O)(=O)c2ccccc2)c1 (stereo not drawn),,-3.85%,9.2 µM (active),
CCOC(=O)N1CCN(c2c(NC3CCN(Cc4ccccc4)CC3)c(=O)c2=O)CC1,3.89% (inactive),6.86%,,
COC(=O)c1ccc(CSc2nnc(N)s2)cc1,21.3% (inactive),1.22%,,
CN(Cc1ccccc1)C(=O)COc1ccccc1Cl,-17.2% (inactive),10.4%,,
NC(=O)c1ccc(Oc2ccc3c(c2)CCC3)c([N+](=O)[O-])c1,,-16.2%,2.91 µM (active),
CC(C)(C)NC(=O)C1CC(=O)N(CCc2ccc(F)cc2)C1 (stereo not drawn),,23%,,inactive
Cc1cc(C)n2nc(Sc3ncccc3[N+](=O)[O-])nc2n1,-0.347% (inactive),-8.83%,,

SMILES,"lipid storage change, negative = inhibition",cell number change,Potency,outcome
CCC(C)(C)NC(=O)CN(C(=O)c1csnn1)c1cccc2c1CCCC2,-4.03% (inactive),-10.5%,,
Cc1ccc(S(=O)(=O)CCSc2ccc(C(F)(F)F)cn2)cc1,6.53% (inactive),21.4%,,
O=C(O)CCCC(=O)Nc1nc(-c2ccc(F)cc2)cs1,,,,inactive
CSC1=NC(NCCCO)c2c(sc3c2CC(C)(C)OC3)N1 (stereo not drawn),21.6% (inactive),-5.44%,,
C=CCSc1nc(C)cc2c1C(=O)OC2,-1.91% (inactive),-10%,,
CC(=O)c1ccc(S(=O)(=O)N2CCN(C(=O)c3ccccc3Cc3ccccc3)CC2)cc1,18% (inactive),,,
CC(C)CCNC(=O)c1cc([N+](=O)[O-])ccc1N1CCOCC1,-1.77% (inactive),-14%,,
COCc1cc(C)nc(SCC(=O)Nc2ccc3c(c2)OCCO3)c1C#N,23.6% (inactive),16.8%,,
Cc1ccc2nc(-c3ccccc3)c(-c3ccccc3)nc2c1,21.7% (inactive),8.82%,,
CCCCC[C@H]1CN(CCc2ccccc2)C(=O)[C@@H]1CC(=O)NCc1ccc(OC)cc1,-6.03% (inactive),-13.8%,,
O=C(Nc1ccc(Cl)cc1)C1CCCC1,-22.6% (inactive),-15.4%,,
Fc1ccc(C2c3[nH]c4ccccc4c3CCN2Cc2cccn2-c2ncccn2)cc1 (stereo not drawn),-15.7% (inactive),1.18%,,
COCCNC(=O)CN(C(=O)Cn1nnc2ccccc21)c1ccc(C)c(F)c1,9.15% (inactive),-2.04%,,
Cc1ccc(-c2cc(C(=O)NC3CCCC3)no2)cc1,71.1% (inactive),-1.32%,,
Cc1cc(C(=O)NCc2ccccc2)no1,-20.2% (inactive),,,
CC(C(=O)O)c1cccc(C(=O)c2ccccc2)c1 (stereo not drawn),,,23% and -14%,
COc1ccc(Br)cc1S(=O)(=O)NCCCN1CCOCC1,12.5% (inactive),,,
Cc1c(C(=O)O)oc2ccc(S(=O)(=O)N3CC(C)CC(C)C3)cc12 (stereo not drawn),8.14% (inactive),24.2%,,

# Source: PubChem BioAssay AID2685 (National Center for Advancing Translational Sciences (NCATS), 2010)
